This note sets out measurements from PubChem BioAssay (Tox21).

Inconclusive results are not listed. Activity calls are given as the source filed them. Unless noted, calls follow the shape of the dose curve; as a rule, active = well fitted curve in the direction sought with a large enough effect in the repeat runs; inconclusive = weak or mixed curves; inactive = no such curve, though single readings can be large; an effect the other way counts as inactive or inconclusive.

Experiment [1] in a line: qHTS assay to identify small molecule antagonists of the thyroid receptor (TR) signaling pathway - cell viability counter screen (AID 743064). Also: nearly all actives have a fitted effect of over 50% in size. In short, it runs like this:
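GH3.TRE-Luc cells, 4 h pre-plating; cpd + T3 1 nM final; 37 °C 23.5 h; CellTiter-Fluor 30 min; fluorescence read.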

A short description of experiment [2]: qHTS assay to identify small molecule antagonists of the thyroid receptor (TR) signaling pathway (AID 743065). Also: nearly all actives have a fitted effect of over 55% in size. Also: potency is read from the fitted curve at half-maximal effect. In short, it runs like this: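 GH3.TRE-Luc rat pituitary cells carrying two TR response elements driving luciferase were plated for 4 h, given compound plus 1 nM T3 (final), and incubated 23.5 h at 37 C. ONE-Glo luminescence measured reporter inhibition; CellTiter-Fluor fluorescence tracked cytotoxicity.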
Background: In qHTS, concentration-response curves come from the screen itself.

Experiment [3] relates to thyroid hormone receptor (rat, GH3 cells). The experiment can be described thus: qHTS assay to identify small molecule agonists of the thyroid receptor (TR) signaling pathway (AID 743066; calls by dose curve).
Experiment [4] can be described thus: qHTS assay to identify small molecule antagonists of the estrogen receptor alpha (ER-alpha) signaling pathway - cell viability counter screen (AID 743074; calls by dose curve;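 also: HEK293 cells carrying ER-alpha-UAS-bla reporter stimulated with 17beta-estradiol; nearly all actives have a fitted effect of over 45% in size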).
Experiment [5] deals with Estrogen receptor (Homo sapiens) (UniProt P03372). The experiment can be described thus: qHTS assay to identify small molecule agonists of the estrogen receptor alpha (ER-alpha) signaling pathway (AID 743075; calls by dose curve;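 also: HEK293 GripTite cells with ER-alpha and UAS-driven beta-lactamase reporter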).
Chain of Estrogen receptor (Homo sapiens) (P03372 whole entry, looked up): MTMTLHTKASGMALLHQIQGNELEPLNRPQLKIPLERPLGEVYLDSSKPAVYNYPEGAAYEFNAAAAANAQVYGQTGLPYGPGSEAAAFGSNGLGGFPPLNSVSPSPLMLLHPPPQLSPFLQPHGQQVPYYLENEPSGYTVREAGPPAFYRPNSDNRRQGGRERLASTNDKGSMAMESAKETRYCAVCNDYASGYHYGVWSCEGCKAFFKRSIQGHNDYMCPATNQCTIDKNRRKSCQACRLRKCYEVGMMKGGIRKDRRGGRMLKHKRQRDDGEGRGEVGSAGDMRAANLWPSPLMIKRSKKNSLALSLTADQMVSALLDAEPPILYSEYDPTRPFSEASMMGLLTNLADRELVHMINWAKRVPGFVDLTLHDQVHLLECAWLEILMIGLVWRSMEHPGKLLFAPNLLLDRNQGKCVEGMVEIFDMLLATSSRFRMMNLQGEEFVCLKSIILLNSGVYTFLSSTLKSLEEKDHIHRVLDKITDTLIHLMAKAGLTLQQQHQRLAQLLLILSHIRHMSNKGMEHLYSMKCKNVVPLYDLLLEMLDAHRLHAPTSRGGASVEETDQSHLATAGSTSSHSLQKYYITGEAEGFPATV
A short description of experiment [6]: qHTS assay to identify small molecule antagonists of the estrogen receptor alpha (ER-alpha) signaling pathway using the BG1 cell line - cell viability counter screen (AID 743081).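 Also: compound given together with 17beta-estradiol as the ER stimulus; nearly all actives have a fitted effect of over 45% in size.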
A further experiment has as its target Aromatase (Homo sapiens) (UniProt P11511). The experiment can be described thus: qHTS assay to identify aromatase inhibitors (AID 743083). Also: nearly all actives have a fitted effect of over 55% in size.
Experiment [7] is described as follows: qHTS assay to identify aromatase inhibitors - cell viability counter screen (AID 743084).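 Also: cells stimulated with testosterone during compound exposure; nearly all actives have a fitted effect of over 55% in size.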
The target of experiment [8] is Aryl hydrocarbon receptor (Homo sapiens) (UniProt P35869). The experiment can be described thus: qHTS assay to identify small molecule that activate the aryl hydrocarbon receptor (AhR) signaling pathway (AID 743085).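 Also: HG2L7.5c1 human HepG2 liver cells with stably integrated DRE-driven firefly reporter; nearly all actives have a fitted effect of over 15% in size.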 In short, it runs like this: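 Luminescence read-out: ONE-Glo reagent, 30 min at room temperature, in HG2L7.5c1 HepG2 reporter cells treated 24 h at 37C. Viability was measured beforehand by CellTiter-Fluor fluorescence after 30 min at 37C.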
Chain of Aryl hydrocarbon receptor (Homo sapiens) (P35869 whole entry, looked up): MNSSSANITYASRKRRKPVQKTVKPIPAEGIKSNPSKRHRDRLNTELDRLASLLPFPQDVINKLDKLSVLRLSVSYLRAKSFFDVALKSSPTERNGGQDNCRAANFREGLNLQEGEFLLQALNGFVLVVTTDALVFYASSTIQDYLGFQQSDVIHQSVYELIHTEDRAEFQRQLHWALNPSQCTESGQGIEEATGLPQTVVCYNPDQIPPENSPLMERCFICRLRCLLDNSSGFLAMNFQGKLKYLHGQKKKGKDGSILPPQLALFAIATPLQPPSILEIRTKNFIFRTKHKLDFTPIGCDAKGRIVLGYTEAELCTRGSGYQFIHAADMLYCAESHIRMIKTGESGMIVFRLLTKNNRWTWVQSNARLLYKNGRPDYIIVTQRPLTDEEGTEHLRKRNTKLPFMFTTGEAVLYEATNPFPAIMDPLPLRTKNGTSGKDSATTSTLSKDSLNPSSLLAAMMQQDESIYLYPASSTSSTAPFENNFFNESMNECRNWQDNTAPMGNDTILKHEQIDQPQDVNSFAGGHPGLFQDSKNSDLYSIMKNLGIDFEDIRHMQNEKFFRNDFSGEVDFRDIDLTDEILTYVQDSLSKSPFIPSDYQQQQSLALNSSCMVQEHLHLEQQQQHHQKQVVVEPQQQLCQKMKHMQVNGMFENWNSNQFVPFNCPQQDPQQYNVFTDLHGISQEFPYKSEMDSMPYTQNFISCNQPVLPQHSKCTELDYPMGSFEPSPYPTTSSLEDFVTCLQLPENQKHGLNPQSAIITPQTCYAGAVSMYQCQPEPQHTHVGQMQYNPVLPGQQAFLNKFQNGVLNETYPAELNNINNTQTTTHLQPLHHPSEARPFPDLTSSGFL

The nature of experiment [9]: qHTS assay to identify small molecule that activate the aryl hydrocarbon receptor (AhR) signaling pathway - cell viability counter screen (AID 743086).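 Also: HepG2 liver cells carrying the AhR DRE luciferase reporter; nearly all actives have a fitted effect of over 45% in size.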 In short, it runs like this: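 HepG2-AhR-luc (HG2L7.5c1) cells, 4000/well, were preincubated 5 h at 37C, exposed to compound in qHTS format for 24 hr at 37C, then given CellTiter-Fluor for 30 min; viability was read as fluorescence in the reporter wells.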

The target in experiment [10] is Peroxisome proliferator-activated receptor gamma (Homo sapiens) (UniProt P37231). The experiment can be described thus: qHTS assay to identify small molecule antagonists of the peroxisome proliferator-activated receptor gamma (PPARg) signaling pathway (AID 743191; calls by dose curve; also: nearly all actives have a fitted effect of over 30% in size; also: potency is read from the fitted curve at half-maximal effect). The procedure, abridged:
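GeneBLAzer PPARg UAS-bla HEK293H cells carrying a UAS-driven beta-lactamase reporter were plated at 3000 cells/well, preincubated 5 h at 37C, then given compound for 17 h at 37C; LiveBLAzer B/G FRET substrate was read after 1 h at room temperature.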

Experiment [11] in a line: qHTS assay to identify small molecule antagonists of the peroxisome proliferator-activated receptor gamma (PPARg) signaling pathway - cell viability counter screen (AID 743194). Also: nearly all actives have a fitted effect of over 55% in size. Also: potency is read from the fitted curve at half-maximal effect. In short, it runs like this: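 PPARg-UAS-bla HEK293H cells were plated, rested 5 h at 37 C, then treated with compounds plus rosiglitazone (50 nM final) for 17 h at 37 C; viability was then read by CellTiter-Glo luminescence after 30 min at room temperature.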

Experiment [12] is described as follows: qHTS assay for small molecule agonists of the antioxidant response element (ARE) signaling pathway (AID 743202; active = well fitted activation curve with a large enough effect in the signal ratio in the repeat runs, not every such curve was filed as active; the % refers to the signal ratio; also: potency is read from the fitted curve at half-maximal effect). In short, it runs like this:
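Following a 16 h, 37 C exposure of reporter HepG2 cells (ARE-driven beta-lactamase, 2,000 cells/well) to compounds, FRET substrate was applied for 2 h at room temperature and fluorescence intensity recorded.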

A short description of experiment [13]: qHTS assay for small molecule agonists of the antioxidant response element (ARE) signaling pathway - cell viability counter screen (AID 743203; calls by dose curve; also: nearly all actives have a fitted effect of over 55% in size). In short, it runs like this: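 Viability counter screen: stably transfected ARE-bla HepG2 line, 16 hrs compound exposure at 37C/5% CO2, ATP-based CellTiter-Glo luminescence measured in the reporter wells.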
The nature of experiment [14]: qHTS assay for small molecule activators of the heat shock response signaling pathway - cell viability counter screen (AID 743209). Also: nearly all actives have a fitted effect of over 50% in size. The procedure, abridged:
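Viability of HSE-bla HeLa cells is measured with CellTiter-Glo in the wells already used for the reporter read. Compound exposure lasts 5 h at 37 C, and luminescence is read after 30 min at room temperature.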

Experiment [15] is described as follows: qHTS assay for small molecule activators of the heat shock response signaling pathway (AID 743210; active = well fitted activation curve with a large enough effect in the signal ratio in the repeat runs, with a control signal flat, not every such curve was filed as active; the % refers to the signal ratio; also: potency is read from the fitted curve at half-maximal effect). In short, it runs like this: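 Heat shock element–beta-lactamase HeLa reporter cells; qHTS with compounds for 5 h at 37 C; detection by FRET substrate fluorescence after 2.5 h at RT.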
The target in experiment [16] is Peroxisome proliferator-activated receptor gamma (Homo sapiens) (UniProt P37231). The experiment can be described thus: qHTS assay to identify small molecule agonists of the peroxisome proliferator-activated receptor gamma (PPARg) signaling pathway (AID 743094; active = well fitted activation curve with a large enough effect in the signal ratio in the repeat runs, not every such curve was filed as active; the % refers to the signal ratio). The procedure, abridged: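 Reporter activation was scored by fluorescence of cleaved LiveBLAzer B/G substrate (1 h, room temperature) in PPARg-bla HEK293H cells previously treated 17 h at 37C with DMSO-dissolved compounds.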
Chain of Peroxisome proliferator-activated receptor gamma (Homo sapiens) (P37231 whole entry, looked up): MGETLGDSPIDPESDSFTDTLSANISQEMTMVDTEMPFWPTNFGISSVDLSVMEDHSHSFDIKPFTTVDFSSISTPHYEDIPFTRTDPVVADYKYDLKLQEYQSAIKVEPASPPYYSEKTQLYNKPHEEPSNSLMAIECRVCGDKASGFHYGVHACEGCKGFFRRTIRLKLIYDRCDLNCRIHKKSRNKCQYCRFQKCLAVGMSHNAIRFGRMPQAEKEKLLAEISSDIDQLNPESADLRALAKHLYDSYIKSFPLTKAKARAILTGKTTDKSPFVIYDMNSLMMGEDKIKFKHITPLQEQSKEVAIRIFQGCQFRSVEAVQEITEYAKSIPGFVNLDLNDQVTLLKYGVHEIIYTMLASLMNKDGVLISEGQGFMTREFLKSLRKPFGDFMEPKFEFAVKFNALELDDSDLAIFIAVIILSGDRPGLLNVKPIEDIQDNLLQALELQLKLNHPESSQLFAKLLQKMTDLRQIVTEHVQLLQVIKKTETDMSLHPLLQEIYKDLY

Experiment [17] is described as follows: qHTS assay to identify small molecule antagonists of the estrogen receptor alpha (ER-alpha) signaling pathway using the BG1 cell line (AID 743080; calls by dose curve;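 also: BG1 cells stimulated with 17beta-estradiol alongside compound; nearly all actives have a fitted effect of over 25% in size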). The procedure, abridged: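 Readout is ONE-Glo luminescence, taken 30 min at room temperature after reagent addition, preceded by a CellTiter-Fluor viability read; BG1-Luc-4E2 cells had received compound and 17beta-estradiol for 21.5 h at 37 C.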

The target of experiment [18] is Estrogen receptor (Homo sapiens) (UniProt P03372). The experiment can be described thus: qHTS assay to identify small molecule agonists of the estrogen receptor alpha (ER-alpha) signaling pathway using the BG1 cell line (AID 743079). Also: nearly all actives have a fitted effect of over 20% in size. Conditions: BG1Luc4E2 cells, ERE-luciferase agonist, 22 h; activation: at 70.3 µM (top of the series).

Chain of Aromatase (Homo sapiens) (P11511 whole entry, looked up): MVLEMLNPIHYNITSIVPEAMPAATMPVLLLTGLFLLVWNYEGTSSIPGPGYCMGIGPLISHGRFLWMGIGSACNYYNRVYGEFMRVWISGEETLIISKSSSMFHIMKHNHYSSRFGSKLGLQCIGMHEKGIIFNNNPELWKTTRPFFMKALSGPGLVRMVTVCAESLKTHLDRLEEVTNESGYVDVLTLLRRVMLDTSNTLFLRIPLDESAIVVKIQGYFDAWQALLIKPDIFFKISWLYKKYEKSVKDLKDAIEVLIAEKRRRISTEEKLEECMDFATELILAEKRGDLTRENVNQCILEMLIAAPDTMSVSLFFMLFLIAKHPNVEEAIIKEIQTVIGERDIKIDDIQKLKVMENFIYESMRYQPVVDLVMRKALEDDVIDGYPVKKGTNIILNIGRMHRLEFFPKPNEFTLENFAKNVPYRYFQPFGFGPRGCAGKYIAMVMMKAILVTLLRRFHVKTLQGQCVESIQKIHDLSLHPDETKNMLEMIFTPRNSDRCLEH

Turning to `CC(C)=CCC1C(=O)N(c2ccccc2)N(c2ccccc2)C1=O`, the Potency entry (in experiment [1]; in [4]; in experiment [5]; in experiment [6]; with Aromatase (Homo sapiens); in experiment [7]) was “inactive” throughout. The Potency entry in [8], in [9], in experiment [11], in experiment [13] and in experiment [14] was “inactive” throughout. Further, the Potency in experiment [2] was 21.1 µM (active); in experiment [10], 4.22 µM (active); in experiment [12] it was 1.88 µM (active); in experiment [15] it was 28.7 µM (active). Also, the outcome in [3] was inactive.
For the compound `CCCCCCCCN`, the Potency entry (in experiment [1]; in experiment [2]; in experiment [4]; in experiment [6]; with Aromatase (Homo sapiens); in [7]) was “inactive” throughout. In addition, the Potency entry in [8], in experiment [9], in experiment [16], in [10], in experiment [11] and in experiment [12] was “inactive” throughout. In addition, the Potency result in [13], in [14] and in experiment [15] was “inactive” each time. In experiment [3], the call was inactive.
For `NC(=O)c1ccncc1`, the Potency entry (in experiment [1]; in [2]; in experiment [4]; in experiment [6]; in the experiment with Aromatase (Homo sapiens); in experiment [7]) was “inactive” each time. The Potency result in experiment [8], in [9], in experiment [16], in [10], in experiment [11] and in [12] was “inactive” throughout. Also, the Potency result in experiment [13], in [14] and in experiment [15] was “inactive” throughout. Moreover, the compound was classed as inactive in experiment [3].
For `Clc1cc(Cl)nc(Cl)n1`, the Potency entry (in [1]; in experiment [2]; in [4]; in experiment [6]; with Aromatase (Homo sapiens); in [7]) was “inactive” throughout. The Potency entry in experiment [8], in [9], in experiment [14] and in [15] was “inactive” in each case. Besides, the result in experiment [3] was inactive. In addition, the Potency in experiment [11] is 49.6 µM (active).
Consider `CC(C)(O)c1ccc(CNC(=O)c2cccnc2Oc2ccc3nonc3c2)cc1`, for which the Potency result in experiment [1], in experiment [2], in experiment [4], in experiment [5], in experiment [17] and in [6] was “inactive” throughout. Moreover, the Potency entry (with Aromatase (Homo sapiens); in experiment [7]; in experiment [8]; in [9]; in experiment [11]; in [14]) was “inactive” in each case. For the same compound, in experiment [15], the Potency result was “inactive”. Further, the result in [3] was inactive.
With `CC(=O)OCC[N+](C)(C)C`, the Potency result (in experiment [1]; in experiment [2]; in [4]; in [6]; with Aromatase (Homo sapiens); in experiment [7]) was “inactive” throughout. Further, the Potency entry in experiment [8], in experiment [9], in experiment [16], in [10], in experiment [11] and in experiment [12] was “inactive” each time. Further, the Potency entry in experiment [13], in experiment [14] and in experiment [15] was “inactive” in each case. For the same compound, in experiment [3], the call was inactive.
Consider `CC/C=C1/OC(=O)c2ccccc21`, for which the Potency result (in [1]; in [2]; in experiment [4]; in experiment [6]; with Aromatase (Homo sapiens); in experiment [7]) was “inactive” throughout. Besides, the Potency entry in experiment [8], in experiment [9], in experiment [16], in experiment [11], in experiment [12] and in experiment [13] was “inactive” in each case. Besides, the Potency result in [14] and in experiment [15] was “inactive” throughout. Besides, the result in experiment [3] was inactive.
In the case of `CC(=O)c1ccc([N+](=O)[O-])cc1`, the Potency entry (in experiment [1]; in [2]; in [4]; in experiment [6]; in the experiment with Aromatase (Homo sapiens); in [7]) was “inactive” throughout. Further, the Potency entry in experiment [8], in experiment [9], in experiment [16], in [10], in experiment [11] and in [12] was “inactive” in each case. Moreover, the Potency entry in [14] and in experiment [15] was “inactive” each time. In addition, the call in [3] was inactive.
In the case of `C/C=C/C=C/C=O`, the Potency entry (in experiment [1]; in experiment [2]; in [5]; in experiment [18]; in experiment [6]; with Aromatase (Homo sapiens)) was “inactive” each time. In addition, the Potency result in [7], in [8], in experiment [9], in experiment [16], in experiment [10] and in experiment [13] was “inactive” in each case. The Potency result in experiment [14] and in [15] was “inactive” throughout. Also, the compound was called inactive in experiment [3].
